Assay outcomes as filed in PubChem.
Measles CPE: protection of cells from measles virus; protection (pct of control), % at 4 µM; Measles virus-infected cells, CPE protection, absorbance; AID 841; hit rate 1.5% among 140,000; in the data active means protection mostly above about 24%, no sharp cut-off; inactive means mostly below about 26%
sdo1 growth: sdo1-depleted yeast growth rescue. S. cerevisiae sdo1-depleted JHY4D growth rescue, OD600 30 h; hits give high values; pdr5 snq2 efflux-pump mutant strain. z-score at 10 µM. hit rate 0.21% among 140,000;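 active means z-score above 3 at both the 24 hr and the 30 hr optical density reads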;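 further: z-score against mean and SD of all compound wells on the same plate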
Phagocytosis inh: blocks phagocytosis by macrophages; J774A.1 macrophage IgG-bead phagocytosis, imaging; inhibition, % at 5 µM; AID 1029; hit rate 0.07% among 110,000;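 active means inhibition above the mean of the plate negative controls plus 5 SD, cut at about 13% in these data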;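 further: phagocytic index as fraction of beads internalized from green versus red external bead signal; plate controls were DMSO negative control for no effect and cytochalasin-D positive control for full effect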
* marks the source's active call; other numbers are inactive results; . = no result given; [ ] = remark or other dose. The list is not random: actives were taken first. Their share in the collection is about 1.8%.

SMILES	Measles CPE	sdo1 growth	Phagocytosis inh
N#C/C(=C\c1c(N2CCOCC2)nc2ccccn2c1=O)S(=O)(=O)c1ccccc1	26.8*	-0.57	-3.3
CCOC(=O)C1=C(NC(=S)NC(=O)c2ccccc2)c2ccccc2CC1C(C)C (configuration not stated)	49.6*	-0.78	-0.6
COc1ccc2c(CC(=O)OCC(=O)NC(=O)c3cccn3C)coc2c1	3.5	-0.93	0.4
C/C(Cn1nnc2ccccc21)=N\NC(=O)c1cccc(Br)c1	6.2	0.89	-0.6
O=C(NCc1nc2ccccc2[nH]1)c1ccco1	18.6	0.3	0.7
CCOc1ccc2[nH]c(=O)c(CN(CC3CCCN3CC)C(=O)NCc3ccccc3)cc2c1 (configuration not stated)	24.5*	1.12	0.0
CCCCCn1c(SCC(=O)OCC)nc2cc(C(=O)NCc3ccco3)ccc2c1=O	8.9	-0.83	1.1
CC1(C)C(=O)OC(c2cccn2-c2cccc([N+](=O)[O-])c2)C2(CCCCC2)C1=O (configuration not stated)	5.7	-0.82	-5.6
CC(=O)c1cc2c(cc1NS(=O)(=O)c1ccc(C)cc1)OCCO2	2.2	-1.07	-1.9
Cc1ccc(NC(=O)C2=CCN(S(=O)(=O)c3ccc(F)cc3)CC2)cc1	4.8	-0.74	.
Cc1ccc(Nc2nnc(SCC(=O)Nc3cccc(S(=O)(=O)NC4=NCCCCC4)c3)s2)cc1	20.9	-0.79	-9.5
CN(C)c1cc[n+](CC(=O)Nc2cc(C(F)(F)F)ccc2Cl)cc1	64.3*	1.17	.
Cc1cc(C(F)F)n2nc(C(=O)Nc3sc4c(c3C#N)CCC(C)C4)nc2n1 (configuration not stated)	4.1	-0.84	.
O=[N+]([O-])c1ccc(N2CCOCC2)cc1NC(c1ccccc1)c1ccccc1	45.2*	0.11	-2.3
CCc1[nH]nc2c1C(c1ccc(Br)s1)C(C#N)=C(N)O2 (configuration not stated)	20.7	-1.6	0.7
Cc1c(NC(=O)C2CCCN2S(=O)(=O)c2ccccc2)c(=O)n(-c2ccccc2)n1C (configuration not stated)	15.1	0	.
O=C(NC(NC(=S)Nc1c(Cl)cccc1Cl)C(Cl)(Cl)Cl)OCc1ccccc1 (configuration not stated)	19.1	-1.87	-13.6
Cc1ccc(C(=O)Nc2ncc(Cc3ccc(SC(F)F)cc3)s2)cc1	8.2	-0.21	1.2
O=C(NCCOc1ccccc1)c1cc2ccccc2o1	8.9	0.04	7.6
CC1CC(c2ccccc2)n2nc(N3C(=O)c4ccccc4C3=O)nc2N1 (configuration not stated)	26.8*	0.42	0.6
O=C(Nc1nnc(SCC(=O)N2CCOCC2)s1)c1ccccc1Cl	3.4	1.07	36.8*[artifact]
Cc1cccc(NC(=O)CC(C)(C)C)c1	0.0	0.18	-1.7
O=C(Nc1ccc(Cl)cc1)c1cc(S(=O)(=O)N2CCOCC2)cs1	78.3*	-1.27	-0.7
CN(C(=O)c1cc(-n2cnnc2)ccc1Cl)c1ccccc1	33.8	0.72	-4.2
COc1ccc(OC)c2c(C)cc(N3CCN(C(=O)c4ccc(Cl)cc4)CC3)nc12	55.5*	-1.86	-3.0
SMILES	Measles CPE	sdo1 growth	Phagocytosis inh
COc1ccc(NC(=O)c2cc(S(=O)(=O)N(Cc3ccccc3)c3ccccc3)ccc2Cl)cn1	38.7*	-0.03	6.5
CCCc1nnc(NC(=O)COC(=O)c2cc(C)nc3ccccc23)s1	10.1	-0.27	-2.1
O=C(O)c1ccccc1C(=O)NCc1cccnc1	32.2*	0.87	-1.4
CC12CCC(C(=O)N(CC(O)CN3CCCCCC3)C1=O)C2(C)C (configuration not stated)	19.9	1.37	-13.9
CCCCOc1ccc(C(C)NC(=O)C2CCCN(S(=O)(=O)CC)C2)cc1 (configuration not stated)	37.9*	-0.34	.
CCC(C)OC(=O)C1=C(C)NC2=C(C(=O)C(C(=O)OC)C(C)C2)C1c1ccc(N(C)C)cc1 (configuration not stated)	57.6*	-0.69	-0.5
CC(C)(C)C(=O)COC(=O)c1ccccc1O	8.1	0.54	6.7
Cc1ccc(C(=O)NCCCCNC(=O)c2ccc(C)o2)o1	5.2	0.52	0.3
COC(=O)c1cc2oc(C)cc2n1CC(=O)Nc1cc(C)cc(C)c1	2.6	-0.38	0.3
COc1ccc(NC(=O)c2cccc(S(=O)(=O)N(C)c3ccccc3)c2)cn1	8.2	-0.22	-11.0
CCOC(=O)c1cnn2cc(-c3[nH]ncc3[N+](=O)[O-])cnc12	33.4*	1.12	-1.2
CCOC(=O)c1cnc2c(-c3ccccc3)cnn2c1N	4.6	-0.22	0.3
CCc1ccc(OCCOCC(O)CN(CCO)CCO)cc1 (configuration not stated)	4.7	0.02	-1.4
Cc1cc(C)c2c(c1)/C(=N/NC(=O)c1cc(C)oc1C)CCC2	3.8	-0.16	4.5
CC1CCc2nc(N)c(C#N)c(-c3cccnc3)c2C1 (configuration not stated)	75.7*	-0.43	.
CC1(C)CN=C(N2CCN(C3=NCC(C)(C)S3)CC2)S1	.	.	0.3
CC(=O)Nc1ccc(S(=O)(=O)NCC(=O)OCC(=O)N2CCN(c3ccccc3)CC2)cc1	17.8	0.91	-5.8
O=C(NCCCCCNC(=O)c1cccnc1)c1cccnc1	20.3	0.62	-2.5
O=C(CCSc1ccccc1)NCc1cccnc1	25.7	0.22	-5.1
COc1ccc(N2CCN(Cc3nc(N)nc(Nc4ccc(C)c(Cl)c4)n3)CC2)cc1	9.1	-2.21	-0.6
CCOC(=O)CNC(=O)c1cccnc1	10.3	1.36	0.7
